The test can be described thus: modulation of TERT promoter-driven luciferase – cell-based, luciferase reporter, human, primary screen (AID 1259240). The settings on record: A2780 TERT promoter luciferase reporter, 16 h; at 20 µM, fold versus average of vehicle-only wells.

Unmarked numbers belong to inactive results. Active and inactive are the calls of the source. No stated cut-off is given here; in the data, active means fold change mostly below about -2 (no sharp cut-off); inactive means mostly above about -1.8.

With `Cc1ccc2oc(-c3ccccc3C(=O)O)cc(=O)c2c1`, the fold change was 1.62.

With `CN1C(=O)/C(=C/c2cn(CC(=O)N3CCCCC3)c3ccccc23)c2ccccc21`, the fold change was -1.35.

With `COc1ccc(NC(=O)c2cnccn2)cc1F`, the fold change was -1.32.

As to `c1ccc(Nc2c(-c3ccc(N4CCOCC4)cc3)nc3cnccn23)cc1`, the fold change was 1.08.

As to `Cc1ccc2nc(NC3=NCN(Cc4ccco4)CN3)nc(C)c2c1`, the fold change is 1.

With `CN(C)c1nc(C(N)=O)nc(N2CCOCC2)n1`, the fold change was 1.62.

Regarding `Cn1c(=O)c2c(SCC(=O)N3CCOCC3)nc(-c3ccco3)nc2n(C)c1=O`, the fold change is 1.36.

On to `Cc1cc2[nH]c(=O)c(CCO)c(C)n2n1`, for which the compound was classed as inactive.

Regarding `COc1ccccc1Nc1nc(N)nc(CSc2ncccn2)n1`, the fold change was -1.15.

As for `COC(=O)c1c(NC(=O)Cn2nc(C)c([N+](=O)[O-])c2C)sc2c1CCCC2`, the fold change was -1.68.

Regarding `CCOc1cc2c(cc1OCC)C(c1ccc(Cl)c(Cl)c1)CC(=O)N2` (centres undefined), the fold change was 1.29.

On to `CCOC(=O)C1CCN(c2cc(C)c(C#N)c3nc4ccccc4n23)CC1`, for which the fold change was -2.16 (active).

Regarding `CC(C)Cc1c(O)nc(SCCN2CCOCC2)[nH]c1=O`, the fold change was -1.64.

Regarding `CCCCC1=NN(C(=O)C(=O)Nc2ccc(Br)cc2)C(O)(C(F)(F)F)C1` (centres undefined), the fold change is 1.01.

Regarding `O=C(NC1(C(F)(F)F)NC(=O)N(Cc2ccco2)C1=O)c1ccncc1` (centres undefined), the fold change was -2.35 (active).

Turning to `C=C1c2cc(CC)ccc2NC(=O)N1c1ccc(C)cc1`, the fold change was 1.01.

`Cc1ccc(S(=O)(=O)N2N=C(c3ccc(NS(C)(=O)=O)cc3)CC2c2ccco2)cc1` (centres undefined): the fold change was -1.45.

`CCCCNc1nc2c(c(=O)[nH]c(=O)n2C)n1CCO`: the fold change is -1.67.

Consider `O=C(c1ccc(CSCc2ccccc2F)o1)N1CCN(c2ccc(N3CCOCC3)nn2)CC1`, for which the fold change is 1.7.

With `O=C1OC(Nc2ccc(F)cc2)c2ccccc21` (centres undefined), the fold change is -1.21.

Consider `CC1CCC(NC(=O)Cn2c(=O)c(C(F)(F)F)nc3ccccc32)CC1` (centres undefined), for which the fold change is -1.07.

Take `CCN(CC)C(=O)C1=C(C)Nc2nc3ccccc3n2C1c1ccncc1` (centres undefined): the fold change was -1.02.

As for `CCN(CC)CCNc1nc2c(c(=O)[nH]c(=O)n2C)n1Cc1ccccc1Cl`, the fold change was -1.23.

With `Cc1ccc(CN2C(=O)/C(=C/c3c(NCCO)nc4ccc(C)cn4c3=O)SC2=S)cc1`, the fold change was -1.97.

For the origin of these results see PubChem BioAssay AID1259240 (Keith Lab, Institute of Cancer Science, University of …, 2017).
